Anesthetic bind = qHTS Assay for Identification of Novel General Anesthetics; apoferritin/1-aminoanthracene competitive binding, fluorescence; Potency, µM (titrated, usually from 77.5 µM), without a hit: top-dose activity change, negative = displacement, actives largely listed as inhibitors; 0.074% of 350,000 active; AID 485281, 2010; further: potency means the concentration at half of the fitted maximal effect; on the % scale 0 is the no-effect control and ±100 the full control effect; nearly all actives have a fitted effect of over 20% in size
Target sequence (P02791 2-175 limits assumed): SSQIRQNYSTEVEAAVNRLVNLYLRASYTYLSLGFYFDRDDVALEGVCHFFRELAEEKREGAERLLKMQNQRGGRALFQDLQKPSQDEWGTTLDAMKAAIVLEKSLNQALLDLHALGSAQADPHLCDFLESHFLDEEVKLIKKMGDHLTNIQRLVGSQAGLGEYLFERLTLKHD
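Horse-spleen apoferritin (10 uM) was mixed with 50% saturated 1-aminoanthracene in PBS, exposed to compounds for 10 min at room temperature, and read for fluorescence (ex 380 nm, em 535 nm). Competitive displacement was fitted with a four-parameter Hill equation.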
a7 integrin act = qHTS for Activators of Integrin-Mediated Alleviation for Muscular Dystrophy; alpha7betagal myoblasts, beta-gal FDG fluorescence, 48 h; Potency, µM (titrated, usually from 38.3 µM), for the others: at the top dose activation, usual class: activators; 0.064% of 350,000 active;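 further: potency means the concentration at half of the fitted maximal effect; 100% = response of the positive control SU9516; nearly all actives have a fitted effect of over 60% in size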
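Alpha7betagal+/- myoblasts (passage 13) were plated 16-24 hr, then exposed to compounds (1:260 dilution of DMSO stock) for 48 hours at 37C. After MPER lysis, β-galactosidase reporter activity was read as FDG fluorescence (ex 480/em 540) after 30 minutes.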
BRCA1 expr act = qHTS Assay to Identify Small Molecule Activators of BRCA1 Expression. MCF7-BRCA1-FFLuc reporter, luminescence, 48 h; response scale: scaled: vehicle 0%, 10 µM genistein 100%. Potency, µM (highest dose often 46.1 µM), for inactives: at the top dose activation, hits mostly activators. 1.1% of 380,000 active. AID 624202, 2012; further: potency means the concentration at half of the fitted maximal effect; nearly all actives have a fitted effect of over 80% in size
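MCF7-BRCA1-FFLuc, 2000 cells/well; 2 h attach, 37 °C/5% CO2; compound 48 h; luciferase substrate 15 min; luminescence end-point. Norm. to genistein 10 microM max activation and DMSO; concentration-response curves fitted.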
PKM2 activator = qHTS Assay for Activators of Human Muscle isoform 2 Pyruvate Kinase; Potency, µM (series often up to 57.5 µM), for the others: top-dose activation, hits mostly activators; 0.34% of 260,000 active; purified PKM2, Kinase-Glo ATP luminescence, activation; response scale: 0% is enzyme alone, no compound; AID 1631, 2009; further: potency means the concentration at half of the fitted maximal effect; on the % scale 0 is the no-effect control and ±100 the full control effect; nearly all actives have a fitted effect of over 55% in size
Target sequence (P14618 whole entry, looked up, canonical isoform): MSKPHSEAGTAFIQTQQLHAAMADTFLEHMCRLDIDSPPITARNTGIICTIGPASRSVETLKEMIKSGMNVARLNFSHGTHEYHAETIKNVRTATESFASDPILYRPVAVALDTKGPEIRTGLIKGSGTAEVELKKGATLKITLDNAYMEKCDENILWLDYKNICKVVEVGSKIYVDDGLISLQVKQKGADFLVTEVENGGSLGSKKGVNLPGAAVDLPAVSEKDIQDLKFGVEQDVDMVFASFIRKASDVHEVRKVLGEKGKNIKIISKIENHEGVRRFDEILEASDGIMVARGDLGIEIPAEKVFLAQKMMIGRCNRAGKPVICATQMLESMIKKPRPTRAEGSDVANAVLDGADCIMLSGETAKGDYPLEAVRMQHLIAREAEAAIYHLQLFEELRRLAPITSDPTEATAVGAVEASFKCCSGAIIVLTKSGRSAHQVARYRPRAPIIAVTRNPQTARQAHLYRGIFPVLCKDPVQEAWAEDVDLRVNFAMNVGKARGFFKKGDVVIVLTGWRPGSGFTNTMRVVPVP
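Kinase-Glo luminescence reports ATP generated from ADP (0.1 mM) and PEP (0.5 mM) by purified hPK-M2 after 1 h at room temperature, pH 7.2 imidazole buffer; intermediate enzyme activity allows detecting inhibitors and activators.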
IL-2 act = qHTS of IL-2 Activators; activation, % (series mostly up to about 46 µM); IL-2 activation reporter assay, cell-based qHTS; stimulated with anti-CD3/CD4/CD28 beads; in transgenic mouse T cells; AID 652025, 2013; 0.065% of 360,000 active; in the data active means activation above about 50%; inconclusive means mostly about 30% to 49%; further: 0% is about no effect
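Screening format: compound pinned onto unstimulated transgenic mouse T cells, 60 min incubation, then anti-CD3/anti-CD4/anti-CD28 bead stimulation for 18 hours at 37 degrees C, followed by EGFP and DsRed detection.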
* marks the source's active call; other numbers are inactive results; u = inconclusive; x = not tested or not shown; [ ] = remark or other dose. Rows were chosen to be rich in hits. Some 1.3% of all compounds tested hit in one or more screens of this group. Unless noted, the call rests on the fitted dose curve; in most records, active means well fitted curve in the direction sought with a large enough effect; inconclusive means small, poorly fitted or top-dose-only effect, or another doubt; inactive means no such curve, though single readings can be large; an effect the other way counts as inactive or inconclusive.

SMILES | Anesthetic bind | a7 integrin act | BRCA1 expr act | PKM2 activator | IL-2 act
COc1ccc(-c2nc3ccccc3o2)cc1NC(=O)COc1ccc(C)cc1 | x | x | 0% | x | x
CN(C)c1ccc(/C=C/c2ccnc3ccc(Br)cc23)cc1 | x | x | -20% | x | x
CCCc1cc(C(=O)Nc2ccc(F)c(Cl)c2)no1 | -9% | -14% | 11µM* | -7% | 0
COc1cccc(Cn2c(SCC(=O)N(C)c3ccccc3)nc3ccccc32)c1 | 85% | x | -34% | x | x
CSc1ccc(/C=N/n2c(C)nnc2C)cc1 | -8% | u | -6% | 2% | 0
O=C(N/N=C/c1cn[nH]c1-c1ccc(F)cc1)c1ccncc1 | -3% | 14µM* | 14% | 1% | -1
Cn1c(NC(=O)CCC2CCCCC2)cc(=O)n(C)c1=O | u | -2% | 2.2µM* | -1% | -1
Cc1cccn2c(=O)c3cc(C(=O)NC4CCCCC4)n(C)c3nc12 | -1% | 14µM* | 0% | x | -3
COc1ccc(-n2c(=O)/c(=C\c3cccs3)s/c2=C(/C#N)C(=O)NCCN2CCOCC2)cc1 | -3% | 11% | 0% | -1% | 137*
O=C(O)CC1(CC(=O)Nc2ccc(C(F)(F)F)cc2)CCCC1 | -10% | 2% | 3% | x | 1
COc1ccc(C2=NN(C(=O)CCC(=O)O)C(c3cccs3)C2)cc1 (stereo not given) | -1% | 6% | 4% | 5% | -1
O=C(Nc1ccc2c(c1)ncn2C1CCCCC1)c1ccco1 | -16% | 0% | 13µM* | -3% | -1
O=C(/C=C/c1cccc2ccccc12)N1CCOCC1 | -2% | 0% | 10µM* | 0% | 1
CCOC(=O)c1cc(-c2ccccc2)n(CCCC(=O)Nc2cccc(Cl)c2C)c1C | -1% | x | x | x | x
O=C(NCCCc1nc2ccccc2n1CCCOc1ccccc1)C1CCCCC1 | x | x | -8% | x | x
CN(C)C(=O)Nc1ccc(Oc2ccc(Cl)cc2)cc1 | -24% | x | x | x | x
O=C(Cc1ccc(Br)cc1)NO | x | x | 0% | x | x
O=C(COc1ccc(Cl)cc1Cl)NCc1ccco1 | -6% | 24% | 10µM* | -3% | 0
CCCCC(C(=O)NC1CCCC1)N(C(=O)c1snc(C(N)=O)c1N)c1ccc(C)cc1 (stereo not given) | -2% | 10µM* | -16% | 1% | -1
CCCCCCCCOc1ccc(C2CC(=O)NC2=O)cc1 (stereo not given) | u | -14% | 4% | 0% | -1
COc1cccc(OCc2cc(C(=O)N(C)C3CCCCC3)no2)c1 | x | 0% | 11µM* | x | -1
CCCc1noc(-c2ccc(-c3ccccc3)cc2)n1 | -8% | 9% | 8.9µM* | 2% | 0
N=c1oc2cc(O)ccc2cc1C(=O)Nc1ccc(F)cc1 | 77% | 15% | 1.6µM* | x | -1
Cc1cccc2[nH]c(-c3ccc(NC(=O)c4ccco4)cc3)nc12 | 70% | -16% | 1.8µM* | -12% | -1
O=C(Nn1cnnc1)C(Sc1ccccc1)c1ccccc1 (stereo not given) | -8% | 10%[7.66 µM] | 3% | 19% | 0
SMILES | Anesthetic bind | a7 integrin act | BRCA1 expr act | PKM2 activator | IL-2 act
CCN(c1cccc(C)c1)S(=O)(=O)c1nnc(NC(=O)c2ccccc2Cl)s1 | 2% | x | x | x | x
CC1Oc2ccccc2C=C1/C=N/NC(=O)c1ccccc1 (stereo not given) | 39% | 4% | 3.2µM* | -16% | -3
CCC[C@H](NC(C)=O)C(=O)N[C@H]1CC(=O)ONCCCC[C@@H](C(N)=O)NC(=O)[C@H](Cc2c[nH]c3ccccc23)NC(=O)[C@H](CCCN=C(N)N)NC(=O)[C@@H](Cc2ccc3ccccc3c2)NC(=O)[C@H](Cc2cnc[nH]2)NC1=O | -2% | x | x | x | x
COc1ccc(OCC(=O)N/N=C2\CCCc3ccccc32)cc1 | u | 18% | 14% | 0% | 0
O=C(NN=Cc1ccc2c(c1)OCO2)c1ccccc1 | x | 2% | u | x | 0
CN(N=O)c1ccc(/C=C/c2ccccc2)cc1 | x | x | 5.6µM* | x | x
CSc1ccc(-c2nnn(Cc3ccc(C)cc3)n2)cc1 | -11% | 18% | 10µM* | -1% | -1
Nn1c(Nc2ccccc2)nc2ccccc21 | -20% | -18% | 10µM* | -19% | 0
CC(=O)c1sc(NC(=O)c2ccc3c(c2)OCO3)nc1C | -6% | -9% | 2.5µM* | x | -3
Cn1c(SCC(=O)Nc2ccc(Cl)cn2)nnc1C1CC1 | -7% | 24% | 26% | 0% | 0
O=C(O)c1cccc(COc2ccc(CO)cc2Cl)c1 | -5% | -18% | -104% | -11% | 1
S=C(NCc1ccccn1)Nc1ccc(Br)cc1Cl | -11% | -13% | 11µM* | 11% | 3
CCc1ccc(-n2nc3cc(C)c(NC(=O)c4cccc5ccccc45)cc3n2)cc1 | -7% | x | x | x | x
CCc1ccccc1NC(=O)CSc1nc2c(oc3ccccc32)c(=O)n1-c1ccccc1F | -3% | x | x | x | x
Cc1cc(/C=C2\SC(=S)NC2=O)c(C)n1-c1ccccc1 | -2% | 20% | u | -13% | 3
CCN(CC)C1=CC2=CC(=C(C#N)C#N)CCC2CC1 (stereo not given) | -10% | -234% | -21% | 6% | 102*
COc1cc2nc(N3CCCN(C)CC3)nc(OC3CCN(C)CC3)c2cc1OC | x | x | 0% | x | x
CCOc1cc(C)cc2oc(=O)cc(-c3ccccc3)c12 | u | 26% | 1% | -2% | 0
Cc1ccc2nc(NC(=O)COC(=O)c3ccncc3)sc2c1 | -21% | 14% | 8.9µM* | 2% | 0
CC(C)(C)OC(=O)N(c1cccc2cccnc12)S(=O)(=O)c1ccccc1Br | x | x | -2% | x | x
O=C(c1ccc(F)cc1)c1cc2ccc(O)cc2oc1=O | 0% | -19% | 38% | x | 0
Cc1cccc(-c2nc3c4ccccc4n(Cc4cccc(Cl)c4)c(=O)n3n2)c1 | 5% | x | x | x | x
C/C(=N\NC(=O)c1c(Br)cnn1C)c1ccc(NC(=O)c2ccc(F)cc2)cc1 | -2% | u | 7.9µM* | -4% | -3
CC[C@H](C)[C@H](NC(=O)[C@@H](NC(=O)CNC(=O)[C@@H](N)CC(C)C)[C@@H](C)O)C(=O)N1CCC[C@H]1C(=O)NCC(=O)O | 1% | x | x | x | x
CCOC(=O)c1c(-c2ccccc2)oc2ccc(N(C(C)=O)S(=O)(=O)c3ccc(CC)cc3)cc12 | -10% | x | x | x | x
CC(C)[C@@H](CO)NC(=O)c1ccc2c3n(nc2c1)-c1ccc(Cl)cc1CO3 | -13% | 32% | 4µM* | 0% | 0
CN(C)c1ccc(/C=C/c2cccc3cc4ccccc4nc23)cc1 | x | x | -68% | x | x
O=C(N/N=C/c1c(F)cccc1Cl)c1cc(C2CC2)[nH]n1 | 0% | -6% | 11µM* | -5% | 0
O=[N+]([O-])c1ccccc1NCCNc1ncc(C(F)(F)F)cc1Cl | -22% | 11% | 66% | 9% | 0

Screens as filed in PubChem BioAssay.
